This is an account of results in PubChem BioAssay (NCI).

Holding throughout (assay): NCI-60 one-dose screen, 48 h (100 = growth as untreated, 0 = no growth, -100 = all killed)
Conditions in all cases: 10 µM unless noted

Test [1] deals with SR leukemia.
The subject of test [2] is RPMI-8226 leukemia.
For test [3], the system named is OVCAR-8 ovarian.
For test [4], the system named is OVCAR-5 ovarian.
In test [5] the test system is OVCAR-4 ovarian.
Test [6] relates to SK-OV-3 ovarian.
Test [7] has as its system IGROV1 ovarian.
Test [8] relates to OVCAR-3 ovarian.
Test [9] deals with HS 578T breast.
The subject of test [10] is NCI/ADR-RES ovarian.
Test [11] deals with T-47D breast.
The subject of test [12] is BT-549 breast.
In test [13] the test system is MDA-MB-435 melanoma.
The test system of test [14] is SW-620 colon.
Test [15] concerns MCF7 breast.
In test [16] the test system is HCT-116 colon.
In test [17] the test system is HCC-2998 colon.
Test [18] relates to KM12 colon.

The panel holds about 83,000 compounds, 20% with a hit somewhere; the sample as a whole holds those more often.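 Growth was measured after 48 h exposure to one concentration of compound in 96-well plates. Values under 10 count as active.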 A number with no mark means an inactive call. Active and inactive are the calls of the source.

As for `COc1ccc(C(=O)C/C(=C\c2ccc(O)c(OC)c2)C(=O)NN)cc1`, the growth in test [1] is 26.9%; in test [2], 80.3%; in test [3], 80.7%; in test [4], 105%; in test [5] it was 101%; in test [6], 79.9%. For the same compound, the growth in test [7] was 82.6%; in test [8], 87.6%; in [9] it was 101%; in [10], 74.8%; in [11], 66.9%; in test [12] it was 63.7%. The growth is 9.68% (active) in [13]; 84.1% in [14]; 47.9% in [15]; 72.2% in [16]; 104% in test [17]; 73.2% in test [18].

For the compound `CCOC(=O)c1cnn(CC(C)O)c1NC(=O)NCc1cccc(F)c1` (centres undefined), the growth in test [1] was 92.1%; in [2], 90.3%; in test [3] it was 106%; in test [4], 107%; in [5], 122%; in test [6], 101%. The growth in test [7] was 95.5%; in [8] it was 107%; in test [9], 103%; in test [10], 96.9%; in test [11] it was 100%; in [12], 101%. The growth in test [13] is 107%; in test [14], 102%; in [15], 104%; in test [16] it was 84%; in test [17], 94.9%; in [18], 106%.

In the case of `COc1ccc2c(c1)CC[C@@H]1[C@@H]2CC[C@]2(C)C3C(=CC(COC(C)=O)C4C(=O)N(c5ccc(Cl)cc5)C(=O)C43)C[C@@H]12` (some centres undefined), the growth is 35.4% in test [1]; 61.8% in test [2]; 107% in test [3]; 78.4% in test [4]; 101% in test [5]; 125% in [6]. The growth in test [7] was 119%; in [8], 110%; in test [9], 110%; in [10] it was 102%; in [11], 105%; in test [12], 116%. Moreover, the growth in test [13] was 111%; in test [14], 104%; in test [15], 108%; in [16], 85.2%; in [17], 92.9%; in test [18], 102%.

Turning to `C#CCOc1ccc2nc(CCl)c(Cl)c(Nc3cccc(C(F)(F)F)c3)c2c1`, the growth is 17.7% in test [1]; 62.7% in test [2]; 82.7% in test [3]; 104% in test [4]; 101% in test [5]; 114% in test [6]. Moreover, the growth in test [7] was 85.1%; in test [8], 78.2%; in [9], 88.8%; in test [10], 97.1%; in test [11] it was 65.9%; in test [12], 60.6%. Moreover, the growth in [13] was 84.1%; in test [14] it was 66.4%; in test [15] it was 40.7%; in test [16] it was 64%; in test [17], 98.3%; in test [18] it was 93.6%.

For `CCCCO[C@@H]1C=C2[C@H]3CC(C)(C)C(=O)C[C@]3(C(=O)O[C@@H]3O[C@H](CO[C@@H]4O[C@H](CO)[C@@H](OC5OC(C)C(O)C(O)C5O)[C@H](O)[C@H]4O)[C@@H](O)[C@H](O)[C@H]3O)CC[C@@]2(C)[C@]2(C)CC[C@H]3C(C)(C)C(=O)CC[C@]3(C)[C@@H]12` (some centres undefined), the growth in test [1] is 69.9%; in test [2], 20.4%; in test [3], 94.4%; in test [4], 96.1%; in test [5], 75%; in test [6], 91.8%. Also, the growth was 69.1% in test [7]; 48.7% in test [8]; 85.4% in test [9]; 83.8% in test [10]; 67.4% in test [11]; 57.6% in test [12]. In addition, the growth is 51.9% in [13]; 67.5% in [14]; 55.5% in [15]; 64.9% in test [16]; 82.7% in test [17]; 75.2% in test [18].

Regarding `CCN(CC)C(=O)CC1=C(C)/C(=C/c2[nH]c(-c3ccc[nH]3)cc2OC)N=C1C`, the growth is -30% (active) in test [1]; 13.7% in test [2]; 16.1% in [3]; 51.4% in [4]; 43.9% in [5]; 22.4% in test [6]. Further, the growth in test [7] was 30.6%; in test [8], 11.1%; in test [9], 10.9%; in test [10] it was 18.3%; in test [11] it was 33.4%; in test [12] it was 21.4%. For the same compound, the growth in test [13] is 17.2%; in test [14], 15.2%; in test [15], 19.3%; in test [16] it was 1.94% (active); in [17] it was 30.4%; in test [18], 13.9%.

As for `CCNC(=O)N1CCc2c(Br)c3c(c(OC)c2C1Cc1ccc(OC)cc1)OCO3` (centres undefined), the growth is 33.1% in [1]; 44.3% in [2]; 49.8% in test [3]; 74.4% in test [4]; 54.3% in test [5]; 27.6% in [6]. In addition, the growth in test [7] is 35.7%; in [8], 7.18% (active); in test [9], 16.9%; in test [10] it was 4.18% (active); in test [11], 20.6%; in test [12], 30%. Further, the growth in [13] is -9.57% (active); in test [14], 19%; in [15], 12.2%; in [16] it was 20.9%; in [17] it was 71.3%; in [18], 22%.

In the case of `CN(C)c1ccc(CNCCO)cc1`, the growth is 108% in test [1]; 84.6% in test [2]; 90.6% in [3]; 67.6% in test [4]; 112% in test [5]; 71.4% in [6]. Further, the growth was 107% in [7]; 104% in test [8]; 96% in test [9]; 103% in test [10]; 55.5% in [11]; 75.7% in [12]. Moreover, the growth in test [13] was 102%; in [14] it was 94.5%; in test [15], 94%; in test [16], 72.1%; in test [17] it was 109%; in test [18] it was 105%.
